Test results taken from PubChem BioAssay (NCI).
About 79,000 compounds went through this panel and 15% of them were active in at least one assay; those are over-represented in the sample as a whole. Active and inactive are the calls of the source. Cut-off read from the data, not from the text of the source: active = growth inhibition above about 70%; inactive = the rest.

Legend:
[1] = NCI Yeast Anticancer Drug Screen. Data for the mgt1 strain (AID 153); details: S. cerevisiae mgt1 mutant growth inhibition, hits give high values
How it was run: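 Strain: mgt1 yeast, one of a set carrying defined DNA damage repair or cell cycle control alterations. Compound-treated growth compared with vehicle.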

[2] = NCI Yeast Anticancer Drug Screen. Data for the rad50 strain (AID 155);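 note: 0% = growth of vehicle-only cultures of the same strain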; details: S. cerevisiae rad50 strain growth inhibition, hits give high values
How it was run: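 Compounds were tested on a yeast strain with an engineered DNA damage repair alteration; the reported value is growth inhibition normalised to vehicle treatment.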

[3] = NCI Yeast Anticancer Drug Screen. Data for the mec2-1 strain (AID 157); details: S. cerevisiae mec2-1 strain, hits give high values
How it was run: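 Strain: mec2-1 (DNA repair/cell cycle alteration). Compound exposure, then growth measured; inhibition expressed relative to vehicle.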

[4] = NCI Yeast Anticancer Drug Screen. Data for the rad14 strain (AID 159);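 note: 0% = growth of vehicle-treated control cultures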; details: S. cerevisiae rad14 strain growth inhibition, hits give high values
How it was run: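 Compound-treated yeast with a defined DNA-repair lesion; growth inhibition normalised to vehicle-treated cultures.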

[5] = NCI Yeast Anticancer Drug Screen. Data for the sgs1 mgt1 strain (AID 161);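 note: 0% = growth of cultures given vehicle only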; details: S. cerevisiae sgs1 mgt1 strain, hits give high values
How it was run: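 Mutant yeast exposed to compound; growth scored against vehicle-only wells.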

[6] = NCI Yeast Anticancer Drug Screen. Data for the CLN2oe strain (AID 163);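 note: 0% = growth of vehicle-only control cultures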; details: S. cerevisiae CLN2oe strain, hits give high values
How it was run: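 Growth of a genetically modified yeast strain is measured after compound exposure and compared with cultures given vehicle alone.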

[7] = NCI Yeast Anticancer Drug Screen. Data for the cln2 rad14 strain (AID 165);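 note: 0% = growth equal to vehicle treated cultures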; details: S. cerevisiae cln2 rad14 strain, hits give high values
How it was run: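 Compounds are applied to the cln2 rad14 yeast strain, and growth is then compared with that of vehicle-treated cultures to give inhibition.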

[8] = NCI Yeast Anticancer Drug Screen. Data for the bub3 strain (AID 167); details: S. cerevisiae bub3 mutant strain, hits give high values
How it was run: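 Growth of a checkpoint-deficient yeast mutant is measured after compound exposure. Values represent inhibition relative to vehicle.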

[9] = NCI Yeast Anticancer Drug Screen. Data for the wt2 strain (AID 169);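 note: 0% = growth of vehicle-treated yeast cultures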; details: S. cerevisiae wt2 strain growth inhibition, hits give high values
How it was run: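 This strain belongs to a panel of yeast strains with defined genetic alterations in DNA damage repair or cell cycle control. Compounds are applied, and growth inhibition is measured against vehicle-treated cultures.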

[10] = NCI Yeast Anticancer Drug Screen. Data for the mlh1 strain (AID 171);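 note: 0% = growth of vehicle-treated control cultures of the same strain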; details: S. cerevisiae mlh1 strain growth inhibition, hits give high values
How it was run: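 Growth of the mutant yeast strain after compound exposure, expressed as inhibition relative to vehicle-only controls.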

[11] = NCI Yeast Anticancer Drug Screen. Data for the sgs1 strain (AID 173);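 note: 0% = growth of vehicle-only control cultures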; details: S. cerevisiae sgs1 mutant, hits give high values
How it was run: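 Growth of a yeast strain bearing a defined genetic alteration is measured after compound treatment. Inhibition is expressed relative to vehicle-only controls.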

[12] = NCI Yeast Anticancer Drug Screen. Data for the mlh1 rad18 strain (AID 175); details: S. cerevisiae mlh1 rad18 strain growth inhibition, hits give high values
How it was run: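 Read-out is yeast growth inhibition, calculated against vehicle-only controls. The compound was applied to a strain engineered with DNA damage repair alterations.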

[13] = NCI Yeast Anticancer Drug Screen. Data for the rad18 strain (AID 177); details: S. cerevisiae rad18 mutant growth inhibition, hits give high values
How it was run: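 Growth of the mutant yeast strain after compound exposure, normalised to vehicle-only cultures.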

[14] = NCI Yeast Anticancer Drug Screen. Data for the rad52 strain (AID 147);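 note: 0% = growth of vehicle-treated control cultures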; details: S. cerevisiae rad52 mutant growth inhibition, hits give high values
How it was run: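 Compounds are applied to a genetically defined yeast strain lacking normal DNA damage repair, and inhibition of growth is expressed relative to cultures given vehicle only.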

[15] = NCI Yeast Anticancer Drug Screen. Data for the rad50EPP+ strain (AID 151);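 note: 0% = growth of vehicle-treated control cultures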; details: S. cerevisiae rad50 mutant strain, hits give high values
How it was run: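 Compounds were applied to the rad50EPP+ yeast strain, which bears a defined DNA repair alteration, and growth inhibition was determined relative to vehicle-treated cultures.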

[16] = at 5.0 µM (retest, dose inferred, filed as 0.5)
[17] = at 50.0 µM (retest, dose inferred, filed as 5.0)

Measured: growth inhibition

CCCCCCCCCCCCCCCCOP(=O)(O)OCC(N)C(=O)O (stereo unspecified)
active: [1]; at 33.0 µM 97% | [1]; at 100.0 µM 97% | [2]; at 33.0 µM 97% | [2]; [17] 98% | [2]; at 50.0 µM 98.4% | [2]; at 100.0 µM 97% | [3]; at 33.0 µM 98% | [3]; [17] 99% | [3]; at 50.0 µM 98.2% | [3]; at 100.0 µM 97% | [4]; at 33.0 µM 98% | [4]; at 100.0 µM 97% | [5]; [17] 99% | [5]; at 50.0 µM 98.8% | [6]; at 33.0 µM 94% | [6]; at 100.0 µM 97% | [7]; [17] 99% | [7]; at 50.0 µM 98% | [8]; at 33.0 µM 98% | [8]; [17] 99% | [8]; at 50.0 µM 98.8% | [8]; at 100.0 µM 98% | [10]; at 33.0 µM 97% | [10]; at 100.0 µM 97% | [11]; at 33.0 µM 98% | [11]; at 100.0 µM 98% | [12]; [17] 99% | [12]; at 50.0 µM 98.2% | [13]; at 33.0 µM 97% | [13]; at 100.0 µM 97%
inactive: [1]; at 1.2 µM -1% | [1]; at 3.7 µM 5% | [1]; at 11.0 µM 52% | [2]; at 1.2 µM -20% | [2]; at 3.7 µM -6% | [2]; [16] -25% | [2]; at 11.0 µM 42% | [3]; at 1.2 µM 6% | [3]; at 3.7 µM 3% | [3]; [16] 12% | [3]; at 11.0 µM 50% | [4]; at 1.2 µM 4% | [4]; at 3.7 µM -4% | [4]; at 11.0 µM 59% | [5]; [16] -13% | [6]; at 1.2 µM 6% | [6]; at 3.7 µM -10% | [6]; at 11.0 µM -3% | [7]; [16] 6% | [8]; at 1.2 µM -13% | [8]; at 3.7 µM -29% | [8]; [16] -14% | [8]; at 11.0 µM 34% | [9]; at 1.2 µM -17% | [9]; at 3.7 µM -22% | [9]; at 11.0 µM -22% | [9]; at 33.0 µM -22% | [9]; at 100.0 µM 48% | [10]; at 1.2 µM -23% | [10]; at 3.7 µM -11% | [10]; at 11.0 µM 53% | [11]; at 1.2 µM 14% | [11]; at 3.7 µM 1% | [11]; at 11.0 µM 51% | [12]; [16] -26% | [13]; at 1.2 µM -25% | [13]; at 3.7 µM -11% | [13]; at 11.0 µM 40%

CCOC(=O)CC1(C(=O)OCC)c2[nH]c3ccccc3c2CCN1Cc1ccccc1 (stereo unspecified)
inactive: [14]; at 1.2 µM -1% | [14]; at 3.7 µM 0% | [14]; at 11.0 µM 1% | [14]; at 33.0 µM 7% | [14]; at 100.0 µM 45% | [15]; at 1.2 µM -7% | [15]; at 3.7 µM -7% | [15]; at 11.0 µM -11% | [15]; at 33.0 µM -9% | [15]; at 100.0 µM 0% | [1]; at 1.2 µM -2% | [1]; at 3.7 µM -1% | [1]; at 11.0 µM 1% | [1]; at 33.0 µM 3% | [1]; at 100.0 µM 50% | [2]; at 1.2 µM -2% | [2]; at 3.7 µM -2% | [2]; [16] 50% | [2]; at 11.0 µM 5% | [2]; at 33.0 µM 5% | [2]; [17] 50% | [2]; at 100.0 µM 38% | [3]; at 1.2 µM -3% | [3]; at 3.7 µM -4% | [3]; [16] 13% | [3]; at 11.0 µM -5% | [3]; at 33.0 µM -2% | [3]; [17] 13% | [3]; at 50.0 µM 61.2% | [3]; at 100.0 µM 50% | [4]; at 1.2 µM 1% | [4]; at 3.7 µM 1% | [4]; at 11.0 µM 1% | [4]; at 33.0 µM 3% | [4]; at 100.0 µM 33% | [5]; [16] 43% | [5]; [17] 43% | [5]; at 50.0 µM 62% | [6]; at 1.2 µM -1% | [6]; at 3.7 µM 2% | [6]; at 11.0 µM 4% | [6]; at 33.0 µM 12% | [7]; [16] -4% | [7]; [17] -4% | [8]; at 1.2 µM -3% | [8]; at 3.7 µM -7% | [8]; [16] 6% | [8]; at 11.0 µM 8% | [8]; at 33.0 µM 26% | [8]; [17] 6% | [8]; at 50.0 µM 55.1% | [8]; at 100.0 µM 37% | [9]; at 1.2 µM -1% | [9]; at 3.7 µM 0% | [9]; at 11.0 µM 0% | [9]; at 33.0 µM 2% | [9]; at 100.0 µM 45% | [10]; at 1.2 µM -4% | [10]; at 3.7 µM -3% | [10]; at 11.0 µM -2% | [10]; at 33.0 µM 11% | [10]; at 100.0 µM 45% | [11]; at 1.2 µM -4% | [11]; at 3.7 µM -7% | [11]; at 11.0 µM -5% | [11]; at 33.0 µM 0% | [11]; at 100.0 µM 40% | [12]; [16] 31% | [12]; [17] 31% | [12]; at 50.0 µM 65.2% | [13]; at 1.2 µM -3% | [13]; at 3.7 µM -15% | [13]; at 11.0 µM 8% | [13]; at 33.0 µM 3% | [13]; at 100.0 µM 35%
active: [2]; at 50.0 µM 70.9% | [6]; at 100.0 µM 74% | [7]; at 50.0 µM 74%
